# According to PubChem BioAssay:
# For part of these data: Measured potencies and affinities stand elsewhere. Activity calls are given as the source filed them.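 How the source made its calls, unless noted: active means hit in primary screen, with calcium signal over 5 SD above buffer well mean in both duplicates; inactive means the rest.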
# Tests used:
# [1] = tested on: TRPC4 beta (transient receptor potential cation channel C4), mouse; assay: TRPC4 cation channel opening, retest – cell-based, Fluo4 calcium, HEK293 TRPC4beta/mu-opioid, duplicates, 10 µM, confirmation (AID 2426;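 active means fluorescence ratio normalized to control raised more than 50% in primary screen plus both repeat runs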;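 on activation: percent rise of integrated ratio over buffer wells lacking compound which define 0%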); settings: Fluo4 calcium fluorescence, at 10 µM; stronger effect = higher value
# [2] = tested on: transient receptor potential cation channel C4 beta (TRPC4), mouse; assay: TRPC4 cation channel opening, second retest – cell-based, second round, Fluo4, HEK293 TRPC4beta/mu-opioid, 1 µM, confirmation (AID 2461;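 active means primary screen active and over 50% activation in each of two duplicate runs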;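 on activation: 0% = wells without test compound as baseline of integrated fluorescence ratio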); settings: Fluo4 calcium fluorescence, at 1 µM; stronger effect = higher value
# [3] = tested on: TRPC4 (transient receptor potential cation channel C4 beta), mouse; assay: potentiation of DAMGO EC20 TRPC4 response – cell-based, second round, Fluo-4, HEK293 TRPC4beta/mu-opioid, 1 µM, confirmation (AID 2554;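 active means primary screen hit whose fluorescence ratio, in both repeats, exceeds the weak agonist control mean by 3 SD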); settings: DAMGO EC20, Fluo-4 calcium flux, at 1 µM; stronger effect = higher value
# [4] = tested on: TRPC4 beta (transient receptor potential cation channel C4), mouse; assay: potentiation of DAMGO EC20 TRPC4 response – cell-based, Fluo-4, HEK293 TRPC4beta/mu-opioid, confirmation (AID 2555;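 active means primary screen hit whose calcium fluorescence ratio, in both repeats, exceeds the weak agonist control mean by 3 SD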); settings: DAMGO EC20, Fluo-4 calcium flux, at 10 µM; stronger effect = higher value
# [5] = target: Short transient receptor potential channel 4 (Mus musculus) (UniProt Q9QUQ5); assay: blockers of DAMGO-evoked TRPC4 calcium flux – cell-based, Fluo4, HEK293 TRPC4beta/mu-opioid, confirmation (AID 2636;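 active means calcium signal cut by more than 3 SD below the full-agonist control yet still positive, in both repeats and the earlier primary screen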); settings: at 10 µM; stronger effect = higher value
# Short transient receptor potential channel 4 (Mus musculus), sequence (Q9QUQ5 whole entry, looked up): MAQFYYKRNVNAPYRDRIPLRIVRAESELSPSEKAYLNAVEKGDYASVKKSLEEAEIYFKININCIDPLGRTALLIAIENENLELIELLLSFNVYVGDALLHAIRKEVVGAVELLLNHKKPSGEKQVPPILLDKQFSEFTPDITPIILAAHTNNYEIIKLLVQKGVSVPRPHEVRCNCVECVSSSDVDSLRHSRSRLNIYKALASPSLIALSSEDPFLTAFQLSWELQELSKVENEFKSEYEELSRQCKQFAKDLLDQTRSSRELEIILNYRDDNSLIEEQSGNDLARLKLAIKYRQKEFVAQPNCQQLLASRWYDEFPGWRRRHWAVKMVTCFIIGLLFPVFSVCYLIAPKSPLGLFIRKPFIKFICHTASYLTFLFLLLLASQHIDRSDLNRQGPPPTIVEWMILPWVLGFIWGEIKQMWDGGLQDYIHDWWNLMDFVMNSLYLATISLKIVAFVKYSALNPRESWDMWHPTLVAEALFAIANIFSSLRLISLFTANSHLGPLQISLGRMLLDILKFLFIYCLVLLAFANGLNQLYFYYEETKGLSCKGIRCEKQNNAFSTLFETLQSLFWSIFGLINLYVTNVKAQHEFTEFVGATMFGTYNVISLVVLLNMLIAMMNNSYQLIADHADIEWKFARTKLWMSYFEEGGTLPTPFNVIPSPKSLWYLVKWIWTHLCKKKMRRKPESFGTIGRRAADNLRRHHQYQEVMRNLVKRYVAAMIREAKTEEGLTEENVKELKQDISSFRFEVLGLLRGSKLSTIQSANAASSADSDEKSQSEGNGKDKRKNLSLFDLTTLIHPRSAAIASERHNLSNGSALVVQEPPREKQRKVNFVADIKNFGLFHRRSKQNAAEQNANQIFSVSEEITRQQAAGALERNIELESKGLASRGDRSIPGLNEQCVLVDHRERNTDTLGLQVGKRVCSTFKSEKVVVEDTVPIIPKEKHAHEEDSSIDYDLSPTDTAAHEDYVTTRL
# [6] = target: Short transient receptor potential channel 4 (Mus musculus) (UniProt Q9QUQ5); assay: blockers of DAMGO-evoked TRPC4 calcium flux – cell-based, second round, Fluo4, HEK293 TRPC4beta/mu-opioid, 1 µM, confirmation (AID 2637;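 active means calcium signal ratio cut to more than 3 SD under the fully stimulated control mean yet still positive, in both repeats and the primary screen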); settings: at 1 µM; stronger effect = higher value
# [7] = target: Short transient receptor potential channel 4 (Mus musculus) (UniProt Q9QUQ5); assay: potentiation of DAMGO-evoked TRPC4 calcium signal – cell-based, HEK293 TRPC4/mu-opioid, Fluo-4 calcium, EC20 DAMGO, dose response (AID 434941;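 active means earlier screen potentiator hit that boosts the TRPC4 ion channel at some dose, with a dose response; inactive means no potentiation, no dose response, or not a prior hit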;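 further: calcium entry triggered by an EC20 dose of DAMGO at the co-expressed mu-opioid receptor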)
# [8] = target: Short transient receptor potential channel 4 (Mus musculus) (UniProt Q9QUQ5); assay: block of DAMGO-driven TRPC4 calcium entry – cell-based, HEK293 TRPC4/mu-opioid, Fluo-4 calcium, dose response (AID 434942;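 active means primary screen inhibitor hit that blocks the TRPC4 channel at some tested dose, yielding a dose curve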)
# [9] = target: Short transient receptor potential channel 6 (Mus musculus) (UniProt Q61143); assay: TRPC6 blockade by TRPC4 inhibitor hits – cell-based, HEK293, membrane potential dye, duplicate, selectivity assay for TRPC4 inhibitor project, confirmation (AID 434948;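 active means active in primary screen and both duplicates, each dropping signal beyond three positive-control SD with fluorescence still positive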); settings: HEK293 TRPC6, membrane potential dye fluorescence, at 10 µM, stimulated with maximal-effect acetylcholine; stronger effect = higher value
# Short transient receptor potential channel 6 (Mus musculus), sequence (Q61143 whole entry, looked up): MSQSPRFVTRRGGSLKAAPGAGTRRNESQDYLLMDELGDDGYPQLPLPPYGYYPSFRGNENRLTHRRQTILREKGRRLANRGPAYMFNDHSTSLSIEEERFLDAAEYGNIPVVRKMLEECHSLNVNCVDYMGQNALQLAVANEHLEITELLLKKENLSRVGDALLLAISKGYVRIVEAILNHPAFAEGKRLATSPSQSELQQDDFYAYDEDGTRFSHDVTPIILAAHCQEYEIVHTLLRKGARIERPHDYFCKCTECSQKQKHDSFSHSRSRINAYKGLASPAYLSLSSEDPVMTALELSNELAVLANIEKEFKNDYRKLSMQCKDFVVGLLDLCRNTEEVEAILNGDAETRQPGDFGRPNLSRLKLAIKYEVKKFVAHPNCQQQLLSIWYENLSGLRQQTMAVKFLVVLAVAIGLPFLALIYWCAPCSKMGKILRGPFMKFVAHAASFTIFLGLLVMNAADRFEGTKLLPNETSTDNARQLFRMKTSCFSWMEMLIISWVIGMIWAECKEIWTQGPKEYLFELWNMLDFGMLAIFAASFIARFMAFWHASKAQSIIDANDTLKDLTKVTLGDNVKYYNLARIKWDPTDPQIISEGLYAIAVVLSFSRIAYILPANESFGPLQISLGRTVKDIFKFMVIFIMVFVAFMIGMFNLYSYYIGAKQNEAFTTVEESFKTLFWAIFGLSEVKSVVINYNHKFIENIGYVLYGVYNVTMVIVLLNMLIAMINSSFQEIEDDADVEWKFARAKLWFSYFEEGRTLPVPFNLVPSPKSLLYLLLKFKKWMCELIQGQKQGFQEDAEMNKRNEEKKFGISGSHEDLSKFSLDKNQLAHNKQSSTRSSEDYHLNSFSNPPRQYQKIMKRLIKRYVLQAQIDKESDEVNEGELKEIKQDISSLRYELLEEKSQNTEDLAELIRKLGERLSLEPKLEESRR
# [10] = target: Short transient receptor potential channel 6 (Mus musculus) (UniProt Q61143); assay: TRPC6 opening by TRPC4 activator hits – cell-based, HEK293, membrane potential dye, duplicate, selectivity assay for TRPC4 activator project, confirmation (AID 434950;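 active means membrane potential signal rise above negative control mean plus 3 SD in both duplicates, also active in the earlier TRPC4 screen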;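 on activation: 0% = buffer only wells and 100% = acetylcholine maximal-effect wells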); settings: HEK293 TRPC6, membrane potential fluorescence, at 10 µM; activation: stronger effect = higher value; outcome: activation
# [11] = target: Short transient receptor potential channel 6 (Mus musculus) (UniProt Q61143); assay: positive modulators of mouse TRPC6 channel – HEK293 cells, membrane potential dye, duplicate, selectivity assay for TRPC4 potentiator project, confirmation (AID 434952;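 active means compound raising the membrane signal above positive-control mean plus 3 SD in both repeats, and a primary screen hit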); settings: HEK293 TRPC6, membrane potential dye fluorescence, at 10 µM, maximal acetylcholine added after compound; stronger effect = higher value
# [12] = target: Short transient receptor potential channel 4 (Mus musculus) (UniProt Q9QUQ5); assay: calcium flux activators in TRPC4/5HT1a cells, counter-screen for TRPC4 activator project, cell-based, second counter screen, HEK293 TRPC4/5HT1a, Fluo-4 (AID 434977;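 active means calcium signal rise above buffer-control mean plus 5 SD in both duplicates, and also a hit in the primary screen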;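 on activation: plate controls were assay buffer for no effect and maximal serotonin response for full effect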); settings: Fluo-4 calcium flux, at 10 µM; stronger effect = higher value
# [13] = serotonin-gated TRPC4 signal block – cell-based, second counter screen, HEK293 TRPC4/5HT1a, Fluo-4, counter-screen for TRPC4 inhibitor project, confirmation (AID 434978;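 active means primary screen active whose calcium signal fell more than 3 SD beyond the full-serotonin control mean in both duplicate plates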;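 further: serotonin given first at submaximal then at maximal dose after compound preincubation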); settings: Fluo-4 calcium flux, at 10 µM, serotonin added to trigger calcium flux; stronger effect = higher value
# [14] = tested on: TRPC4 (mouse), co-expressed with 5HT1a in HEK293; assay: enhancement of serotonin-evoked TRPC4 response – cell-based, second counter screen, HEK293 TRPC4/5HT1a, Fluo-4, counter-screen for TRPC4 potentiator project, confirmation (AID 434979;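 active means signal rise over 3 SD above mean of control wells given weak agonist, in both repeats and first screen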); settings: Fluo-4 calcium flux, at 10 µM, serotonin added at its EC20 dose; stronger effect = higher value
# [15] = nonspecific calcium rise without TRPC4 – cell-based, HEK293 mu-opioid receptor line, counter-screen for TRPC4 activator project, confirmation (AID 449723); settings: HEK293 mu-opioid cells, Fluo-4 calcium fluorescence, at 10 µM; stronger effect = higher value;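 further: counter screen cells carry the mu-opioid receptor alone and lack TRPC4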
# [16] = nonspecific potentiation of DAMGO calcium response – cell-based, HEK293 mu-opioid receptor line, counter-screen for TRPC4 allosteric potentiator project, confirmation (AID 449724;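 active means calcium signal rise more than 3 SD above the low-dose agonist control mean, in both duplicate plates and the primary screen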); settings: HEK293 mu-opioid receptor cells, Fluo-4 calcium flux, at 10 µM, compound added before EC20 DAMGO stimulus; stronger effect = higher value
smiles,measurement,setting,value
COc1ccc(CCN(C)CCC(=O)Nc2c(C)cc(C)cc2C)cc1OC,outcome,[1],inactive
same,outcome,[2],inactive
same,outcome,[3],inactive
same,outcome,[4],inactive
same,outcome,[5],inactive
same,outcome,[6],inactive
same,outcome,[7],inactive
same,outcome,[8],inactive
same,outcome,[9],inactive
same,activation,[10],48.5% (active)
same,outcome,[11],inactive
same,activation,[12],58.1% (active)
same,outcome,[13],inactive
same,outcome,[14],inactive
same,outcome,[15],inactive
same,outcome,[16],inactive
O=C(COc1ccccc1)NNC(=S)NC(=O)c1ccc(Cl)cc1Cl,activation,[1],63% (active)
same,outcome,[2],inactive
same,outcome,[3],inactive
same,outcome,[4],inactive
same,outcome,[5],inactive
same,outcome,[6],inactive
same,outcome,[7],inactive
same,outcome,[8],inactive
same,outcome,[9],inactive
same,outcome,[10],inactive
same,outcome,[11],inactive
same,activation,[12],44.7% (active)
same,outcome,[13],inactive
same,outcome,[14],inactive
same,outcome,[15],inactive
same,outcome,[16],inactive
O=C(C1CCCN(Cc2ccncc2)C1)N1CCc2ccccc2C1 (stereo not given),activation,[1],204% (active)
same,activation,[2],149% (active)
same,outcome,[3],inactive
same,outcome,[4],inactive
same,outcome,[5],inactive
same,outcome,[6],inactive
same,outcome,[7],inactive
same,outcome,[8],inactive
same,outcome,[9],inactive
same,activation,[10],27.5% (active)
same,outcome,[11],inactive
same,activation,[12],84.2% (active)
same,outcome,[13],inactive
same,outcome,[14],inactive
same,outcome,[15],inactive
same,outcome,[16],inactive
COc1ccccc1CCC(=O)Nc1cc(S(=O)(=O)N2CCCCC2)ccc1N1CCN(C)CC1,activation,[1],153% (active)
same,activation,[2],67% (active)
same,outcome,[3],inactive
same,outcome,[4],inactive
same,outcome,[5],inactive
same,outcome,[6],inactive
same,outcome,[7],inactive
same,outcome,[8],inactive
same,outcome,[9],inactive
same,outcome,[10],inactive
same,outcome,[11],inactive
same,activation,[12],32.8% (active)
same,outcome,[13],inactive
same,outcome,[14],inactive
same,outcome,[15],inactive
same,outcome,[16],inactive
Cc1ccc(-n2cc(CNCCc3ncc(C)[nH]3)c(-c3ccc(F)cc3)n2)cc1,activation,[1],177% (active)
same,outcome,[2],inactive
same,outcome,[3],inactive
same,outcome,[4],inactive
same,outcome,[5],inactive
same,outcome,[6],inactive
same,outcome,[7],inactive
same,outcome,[8],inactive
same,outcome,[9],inactive
same,outcome,[10],inactive
same,outcome,[11],inactive
same,activation,[12],14.9% (active)
same,outcome,[13],inactive
same,outcome,[14],inactive
same,outcome,[15],inactive
same,outcome,[16],inactive
Cc1ccc(C)c(-n2cc(CNCCc3cnccn3)c(-c3ccccc3)n2)c1,activation,[1],152% (active)
same,activation,[2],54% (active)
same,outcome,[3],inactive
same,outcome,[4],inactive
same,outcome,[5],inactive
same,outcome,[6],inactive
same,outcome,[7],inactive
same,outcome,[8],inactive
same,outcome,[9],inactive
same,activation,[10],40% (active)
same,outcome,[11],inactive
same,outcome,[12],inactive
same,outcome,[13],inactive
same,outcome,[14],inactive
same,outcome,[15],inactive
same,outcome,[16],inactive
CCOC(=O)C1(CCOc2ccccc2)CCN(Cc2cnc(C)s2)CC1,activation,[1],66% (active)
same,outcome,[2],inactive
same,outcome,[3],inactive
same,outcome,[4],inactive
same,outcome,[5],inactive
same,outcome,[6],inactive
same,outcome,[7],inactive
same,outcome,[8],inactive
same,outcome,[9],inactive
same,activation,[10],59.5% (active)
same,outcome,[11],inactive
same,activation,[12],5.79% (active)
same,outcome,[13],inactive
same,outcome,[14],inactive
same,outcome,[15],inactive
same,outcome,[16],inactive
COc1ccc(-c2nn(-c3ccccc3)cc2CNCc2cccnc2)c(F)c1,activation,[1],224% (active)
same,outcome,[2],inactive
same,outcome,[3],inactive
same,outcome,[4],inactive
same,outcome,[5],inactive
same,outcome,[6],inactive
same,outcome,[7],inactive
same,outcome,[8],inactive
same,outcome,[9],inactive
same,outcome,[10],inactive
same,outcome,[11],inactive
same,outcome,[12],inactive
same,outcome,[13],inactive
same,outcome,[14],inactive
same,outcome,[15],inactive
same,outcome,[16],inactive
COc1cc(OC)cc(C(=O)NCCCN2CCN(CCCNC(=O)c3cc(OC)cc(OC)c3)CC2)c1,activation,[1],121% (active)
same,activation,[2],94% (active)
same,outcome,[3],inactive
same,outcome,[4],inactive
same,outcome,[5],inactive
same,outcome,[6],inactive
same,outcome,[7],inactive
same,outcome,[8],inactive
same,outcome,[9],inactive
same,activation,[10],31.5% (active)
same,outcome,[11],inactive
same,activation,[12],30.4% (active)
same,outcome,[13],inactive
same,outcome,[14],inactive
same,outcome,[15],inactive
same,outcome,[16],inactive
COC(=O)c1ccccc1N=Nc1c(N)[nH][nH]c1=O,activation,[1],87% (active)
same,outcome,[2],inactive
same,potentiation,[3],69% (active)
same,potentiation,[4],54% (active)
same,outcome,[5],inactive
same,outcome,[6],inactive
same,outcome,[7],inactive
same,outcome,[8],inactive
same,outcome,[9],inactive
same,outcome,[10],inactive
same,outcome,[11],inactive
same,activation,[12],51.2% (active)
same,outcome,[13],inactive
same,potentiation,[14],46.3% (active)
same,outcome,[15],inactive
same,outcome,[16],inactive
Cc1ccc(C)c(CN2CCC(CNC(=O)CCc3nnc4ccc(N5CCCCC5)nn34)CC2)c1,activation,[1],157% (active)
same,activation,[2],92% (active)
same,outcome,[3],inactive
same,outcome,[4],inactive
same,outcome,[5],inactive
same,outcome,[6],inactive
same,outcome,[7],inactive
same,outcome,[8],inactive
same,outcome,[9],inactive
same,outcome,[10],inactive
same,outcome,[11],inactive
same,outcome,[12],inactive
same,outcome,[13],inactive
same,outcome,[14],inactive
same,outcome,[15],inactive
same,outcome,[16],inactive
O=C(NCCc1ccccn1)c1ccc(OC2CCN(CCc3ccccc3)CC2)cc1,activation,[1],76% (active)
same,outcome,[2],inactive
same,outcome,[3],inactive
same,outcome,[4],inactive
same,outcome,[5],inactive
same,outcome,[6],inactive
same,outcome,[7],inactive
same,outcome,[8],inactive
same,outcome,[9],inactive
same,activation,[10],44.5% (active)
same,outcome,[11],inactive
same,outcome,[12],inactive
same,outcome,[13],inactive
same,outcome,[14],inactive
same,outcome,[15],inactive
same,outcome,[16],inactive
CNC[C@H](CC1CCCCC1)NC[C@H](Cc1ccccc1)NCCC12CC3CC(CC(C3)C1)C2,activation,[1],219% (active)
same,outcome,[2],inactive
same,outcome,[3],inactive
same,outcome,[4],inactive
same,outcome,[5],inactive
same,outcome,[6],inactive
same,outcome,[7],inactive
same,outcome,[8],inactive
same,outcome,[9],inactive
same,outcome,[10],inactive
same,outcome,[11],inactive
same,activation,[12],63.4% (active)
same,outcome,[13],inactive
same,outcome,[14],inactive
same,activation,[15],51.7% (active)
same,outcome,[16],inactive
Cc1csc2c(N3CCN(C(=O)NC(C)(C)C)CC3)ncnc12,activation,[1],92% (active)
same,outcome,[2],inactive
same,outcome,[3],inactive
same,outcome,[4],inactive
same,outcome,[5],inactive
same,outcome,[6],inactive
same,outcome,[7],inactive
same,outcome,[8],inactive
same,outcome,[9],inactive
same,outcome,[10],inactive
same,outcome,[11],inactive
same,activation,[12],36.7% (active)
same,outcome,[13],inactive
same,outcome,[14],inactive
same,outcome,[15],inactive
same,outcome,[16],inactive
CN(C)C(CNC(=S)Nc1cccc(Cl)c1)c1ccccc1 (stereo not given),activation,[1],255% (active)
same,activation,[2],127% (active)
same,outcome,[3],inactive
same,outcome,[4],inactive
same,outcome,[5],inactive
same,outcome,[6],inactive
same,outcome,[7],inactive
same,outcome,[8],inactive
same,outcome,[9],inactive
same,outcome,[10],inactive
same,outcome,[11],inactive
same,outcome,[12],inactive
same,outcome,[13],inactive
same,outcome,[14],inactive
same,outcome,[15],inactive
same,outcome,[16],inactive
